Each structure is given as a SMILES string. The source made the active and inactive calls. The calls were made as follows: active = hit-call score of the fitted dose curve at least 0.9, where 1 is the maximum; inactive = score below 0.9.

Experimental findings from PubChem BioAssay (EPA / NIEHS) are described below.

This experiment in a line: APR_HepG2_p53Act_24hr: Apredica 24-hour HepG2 Assay for p53 Activation (AID 2282913). Particulars: high-content imaging, actives raise or lower the signal. On the procedure: APR_HepG2_24hr is a cell-based, multiplexed-readout assay that uses HepG2, a human liver cell line, with measurements taken at 24 hours after chemical dosing in a 384-well plate.APR_HepG2_p53Act_24hr is one of 10 assay component(s) measured or calculated from the APR_HepG2_24hr assay. It is designed to make measurements of dna content, a form of viability reporter, as detected with fluorescence intensity signals by HCS Fluorescent Imaging technology.Data from the assay component APR_HepG2_p53Act_24hr was analyzed into 1 assay endpoint. This assay endpoint, APR_HepG2_p53Act_24hr, was analyzed with bidirectional fitting relative to DMSO as the negative control and baseline of activity. Using a type of viability reporter, measures of protein for gain or loss-of-signal activity can be used to understand the signaling at the pathway-level as they relate to the gene TP53. Furthermore, this assay endpoint can be referred to as a primary readout, because this assay has produced multiple assay endpoints where this one serves a signaling function. To generalize the intended target to other relatable targets, this assay endpoint is annotated to the dna binding intended target family, where the subfamily is tumor suppressor.
Cells were treated with dimethyl sulfoxide (DMSO) as a solvent control at a final concentration of 0.5% v/v or with compounds in DMSO with a resulting final DMSO concentration of 0.5% v/v. Compound treatment was done at concentrations of 0.39, 0.78, 1.56, 3.12, 6.24, 12.5, 25, 50, 100, and 200 uM in duplicate on each plate. Cells were treated with compounds for 1, 24, or 72 hr. Carbonyl […] m-chloro-phenylhydrazone (CCCP) and taxol were used as positive controls for mitochondrial function and cytoskeletal stability, respectively; DMSO served as the negative control for this experiment. Cells were fixed by the direct addition of 50 uL formaldehyde in Hank's Balanced Salt Solution (HBSS) to a final concentration of 3.7%. After incubation in the fixation medium for 30 min at room temperature (293-298 K), cells were rinsed twice with HBSS and treated with cell permeabilization buffer (16 uL of 0.5% Triton X-100) for 10 min at room temperature (293-298 K) before labeling. For mitochondrial membrane potential and mitochondrial measurements, pre-fixed cells were incubated with 50 uL of MitoTracker Red CMXRos (Invitrogen) at a concentration of 250 nM for 30 min before fixation. In the remaining cases, post-fixed cells were labeled by incubation with a multiplexed mixture of primary antibodies in HBSS for 60 min at room temperature (293-298 K) to detect immunoreactivity of c-Jun (1:500), phospho-histone H3 (1:100), phospho-histone H2A.x (1:200), p53 (1:400), alpha-tubulin (1:200) and Hoechst 33342 (2 ug/mL). Cells were labeled for multiplexed imaging on two separate plates: a) Hoechst 33342, MitoTracker Red, phospho-histone H3, and alpha-tubulin, and b) Hoechst 33342, phospho-histone H2A.x, and c-Jun. A final rinse with HBSS (50 uL) was performed before analysis. The primary and secondary antibodies for the proteins were phospho-histone H3 (rabbit anti-phospho-histone H3 and FITC-donkey anti-rabbit IgG), phospho-histone H2A.x (mouse anti-phospho-histone H2A.x and FITC-donkey anti-mouse IgG), c-Jun (rabbit anti-phospho-c-Jun and Cy3-donkey anti-rabbit IgG), p53 (sheep anti-p53 and Cy5-donkey anti-sheep IgG), alpha-tubulin (mouse anti-alpha-tubulin and Cy5-donkey anti-mouse IgG). These antibodies are available as the CellCiphr HepG2 assay kit (Millipore).Digital images of each well were captured using a Cellomics ArrayScan VTI (Thermo Scientific Cellomics) (0.8 NA objective, 0.63x optical coupler, and XF-93 filter set) at 20x magnification. The images were acquired using the autofocus feature of the ArrayScan instrument, which entails the following steps. First, the camera focuses on channel 1 (Hoechst 33342), where nuclei are identified. Second, a Z offset of 1 um is used for capturing mitochondria (MitoTracker Red). […]
Turning to `Clc1ccc(Cl)c(Cl)c1`, the call was inactive.

Consider `[As]#[In]`, for which the outcome was inactive.

For the molecule `CCCCC(CC)COC(=O)c1ccc(C(=O)OCC(CC)CCCC)c(C(=O)OCC(CC)CCCC)c1` (stereo not given), the molecule was called inactive.

In the case of `c1ccc2c(c1)-c1cccc3cccc-2c13`, the result was inactive.

Turning to `c1ccc(N=Nc2ccccc2)cc1`, the outcome was inactive.

Regarding `COP(=S)(OC)SCN1C(=O)c2ccccc2C1=O`, the molecule was called inactive.

Regarding `CC(C)(O)c1cnn2c(-c3ccc(F)c(-c4c(F)cccc4C#N)c3)cnc2n1`, the molecule was called inactive.

`CCCCCCCCOC(=O)c1ccc(C(=O)OCCCCCCCC)c(C(=O)OCCCCCCCC)c1`: the molecule was classed as inactive.

Regarding `Nc1ccc([N+](=O)[O-])cc1`, the molecule was called inactive.

In the case of `Nc1ccc(N=Nc2ccccc2)cc1`, the call was inactive.

As for `c1ccc2c(c1)oc1ccccc12`, the result was inactive.

For the molecule `[Cl-].[Cl-].[Hg+2]`, the AC50 was 15.7 µM (active).

As for `OCCCl`, the call was inactive.

On to `O=C(N[C@H](c1ccccc1)[C@@H]1CN2CCC1CC2)c1c(Cl)ccc(C(F)(F)F)c1Cl`, for which the AC50 was 101 µM (active).

As for `Brc1ccc(Oc2ccccc2)cc1`, the result was inactive.

Regarding `CNC(=O)Oc1cccc2c1OC(C)(C)C2`, the molecule was classed as inactive.

As to `CC(C)N(Cc1ccccc1)C(=O)C(C)(C)C`, the molecule was called inactive.

Take `O=C(Oc1ccc(Br)cc1)N1CCN2CCC1CC2`: the molecule was called inactive.

Take `CCCSC(=O)N(CCC)CCC`: the result was inactive.

For the molecule `CC(C)(C)OOC(C)(C)CCC(C)(C)OOC(C)(C)C`, the result was inactive.

With `CN(C)c1ccc(C(=O)c2ccc(N(C)C)cc2)cc1`, the AC50 was 0.317 µM (active).

For the molecule `Nc1ccc(Cc2ccc(N)cc2)cc1`, the outcome was inactive.

Turning to `CC(O)CCO` (stereo not given), the molecule was called inactive.

Consider `CC(C)(C)OOC(=O)c1ccccc1`, for which the AC50 is 22.8 µM (active).

Regarding `CCC12COCN1COC2`, the half-maximal activity concentration (AC50) was 86 µM (active).

In the case of `OCCCBr`, the call was inactive.

For `CS(=O)(=O)NC(=O)c1cc(Oc2ccc(C(F)(F)F)cc2Cl)ccc1[N+](=O)[O-]`, the molecule was called inactive.

With `Cc1cc(N=Nc2ccccc2C)ccc1N`, the call was inactive.

As to `ClC1=C(Cl)C2(Cl)C3C(Cl)C=CC3C1(Cl)C2(Cl)Cl` (stereo not given), the AC50 was 67.9 µM (active).

As to `CCOc1cccc(C2(N3CCN(c4ccccc4)CC3)CCC(C)CC2)c1` (stereo not given), the result was inactive.

On to `CN(C)C(=O)Nc1ccc(Cl)cc1`, for which the molecule was classed as inactive.

On to `Nc1cc(Cl)cc(C(=O)O)c1Cl`, for which the molecule was classed as inactive.

Consider `Cc1cccc(N)c1N`, for which the result was inactive.

In the case of `CCCCOC(=O)c1ccccc1C(=O)OCc1ccccc1`, the molecule was called inactive.

For `Cc1ccc(N=C=O)cc1N=C=O`, the outcome was inactive.

As to `O=Cc1ccco1`, the molecule was classed as inactive.

On to `c1ccc(NNc2ccccc2)cc1`, for which the concentration at half-maximal activity (AC50) is 110 µM (active).

Regarding `CN(C)c1ccccc1`, the outcome was inactive.

Turning to `O=P(OCCCl)(OCCCl)OCCCl`, the molecule was classed as inactive.

`[O-][Cl+]O`: the molecule was classed as inactive.
